Measurements: PubChem BioAssay (EPA / NIEHS)
Active and inactive are the calls of the source. Rule for the calls: active = hit-call score of the fitted dose curve at least 0.9, where 1 is the maximum; inactive = score below 0.9.

Read-out: Tumor necrosis factor receptor superfamily member 6 (Homo sapiens) (UniProt P25445)
Assay: LTEA_HepaRG_FAS: Life Technologies and Expression Analysis (LTEA) Assay for Fas cell surface death receptor (FAS) using HepaRG (AID 2283447)
Details: mRNA level, 48 h; actives raise or lower the signal
Protocol: LTEA_HepaRG is a cell based, multiplexed-readout assay that uses HepaRG, a human liver cell line, with measurements taken at 48 hours after chemical dosing on a 96-well plate.LTEA_HepaRG_FAS is one of 102 assay component(s) measured in the LTEA HepaRG cell culture assay. It is a marker of Cell proliferation, survival, death.Data from the assay component LTEA_HepaRG_FAS was analyzed into 1 endpoint. This assay endpoint, LTEA_HepaRG_FAS, was analyzed with bidirectional fitting relative to DMSO as the negative control and baseline of activity. Using a type of inducible reporter, measures of mRNA induction for gain or loss-of-signal activity can be used to understand regulation of transcription factor activity. To generalize the intended target to other relatable targets, this assay endpoint is annotated to the cytokine receptor intended target family, where the subfamily is TNF receptor.
A total of 1060 chemcials from the ToxCast library were tested in eight-point concentration-response experiments. Cell culture and cytotoxicity assays were conducted at Thermo Fisher Scientific's Custom Services facility (Madison, WI). A single lot of human HepaRG cells (Thermo Fisher Scientific, Frederick, MD) was used for the cell culture experiments. 96-well format collagen type I coated plates of human HepaRG cells were prepared using established methods. Briefly, cryopreserved HepaRG cells were thawed, plated at a density of approximately 100,000 cells/well in HepaRG Thaw, Plate, and General Purpose media (HPRG770, Thermo Fisher Scientific), and incubated for 48 hours. 0.5% DMSO was selected as vehicle control to balance the requisite need of DMSO in HepaRG cultures to maintain differentiation (for example, baseline metabolism, proportions of hepatocytes vs. cholangiocytes), while enabling further hepatic receptor pathway activation (for example, PXR and CAR) in response to chemical exposure. 48 hours after plating, the culture medium was replaced with HepaRG Serum-Free Incudtion Media. Cells were exposed to each test chemical in duplicate and maintained in CO2 incubators for another 48 hours. Chemical plates were thawed to room temperature and 200x concentrations of treatment groups were prepared. 8-point conentration-reponse curves were made with the highest exposure at 100 uM, followed by half-log dilutions, all in 0.5% DMSO. Each test plate contained variouse controls, induction positive controls (1mM phenobarbital), cytotoxicity positive controls ([…] aflatoxin B1), vehicle controls (0.5% DMSO), and total lysis controls (0.5% DMSO). Cell morphology images were taken using an Essen IncuCyte FLR automated microscope, with six 96-well plates imaged in about 24 minutes. Images were captured and exported and JPEG files. Spent culture media was transfered to black-well plates for the LDH assay, and remaining media was sorted at -80 C for later use. Cells were treated with RLT buffer and frozen until shipped for gene expression analysis. Total RNA was isolated from the cell suspension in 75 uL of Buffer RLT (Qiagen, Germantown, MD 20874) by Quintiles/Expression Analysis (Durham, NC) using a custom isolation procedure. Total RNA from each plate well was transferred to a preamplification plate. Fluidigm's 96.96 Dynamic ArrayTM (Fluidigm, Amsterdam, the Netherlands) technology was used for gene expression analyses by quantitative reverse transcription polymerase chain reaction (qRT-PCR, performed by Quintiles/Expression Analysis, Durham, NC)89. Standard TaqManTM Assays (Applied Biosystems/ThermoFisher Scientific, Foster City, CA) were used to assess the expression of 93 genes selected based on their selectivity and sensitivity to important hepatic receptors known to be modulated by environmental chemicals; importance in human hepatocyte functionality; and hepatotoxicity. […]

| SMILES | outcome | AC50 |
| --- | --- | --- |
| CS(=O)(=O)c1ccc([C@@H](CC2CCCC2)C(=O)Nc2cnccn2)cc1Cl | inactive |  |
| CN(C)CCOC(c1ccccc1)c1ccccc1 | inactive |  |
| O=C(c1ccccc1)c1ccccc1 | inactive |  |
| CN(Cc1cnc2nc(N)nc(N)c2n1)c1ccc(C(=O)N[C@@H](CCC(=O)O)C(=O)O)cc1 | inactive |  |
| CCCCc1oc2ccccc2c1C(=O)c1cc(I)c(OCCN(CC)CC)c(I)c1 |  | 66.6 µM (active) |
| CCCCC=O | inactive |  |
| N=C(N)c1ccc(OCCCCCOc2ccc(C(=N)N)cc2)cc1 |  | 4.23 µM (active) |
| OCC(CO)(CBr)CBr | inactive |  |
| CCCCCCCCCCCCOS(=O)(=O)O | inactive |  |
| O=C1NS(=O)(=O)c2ccccc21 | inactive |  |
| CCCCCCCCCCCCCCC | inactive |  |
| CCCCC(CC)C(=O)O (stereo unspecified) | inactive |  |
| CCC(C)c1ccccc1O (stereo unspecified) | inactive |  |
| CC(=O)Nc1ccc(O)cc1 | inactive |  |
| Cc1[nH]nc2c1N=C(c1ccccc1Cl)c1cc([N+](=O)[O-])ccc1N2 |  | 4.11 µM (active) |
| O=C(CCCN1CCC(O)(c2ccc(Cl)cc2)CC1)c1ccc(F)cc1 |  | 85.8 µM (active) |
